PubChem BioAssay AID1159580 (chemical genetic matrix, 2015)
Values joined by “and” are separate entries in the source; they are usually repeats but may differ in a detail not shown here. Equal entries are not always repeated. The campaign covered roughly 5,500 compounds. About 2,000 (36%) were called active. Inconclusive results (about 18%) are left out. No stated cut-off is given here; in the data, active means normalized growth mostly below about 0.91 (no sharp cut-off); inconclusive means no clear call, values can overlap the other calls; inactive means mostly above about 0.92. This is one part of the list.

Test: chemical genetic growth profiling, strain panel (AID 1159580);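 further: tested at 20 µM; growth read once vehicle control cultures reached saturation at 30 °C; 1 = growth at the plate median or of vehicle wells; lower values mean less growth of the strain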
Conditions: growth OD

Measured: normalized growth

COC(=O)COc1ccc(Cl)cc1Cl
inactive: S. cerevisiae deletion strains, locus YAL013W, strain DEP1, hits give low values 1 | S. cerevisiae deletion strains, locus YBR021W, strain FUR4, hits give low values 1.01 | S. cerevisiae deletion strains, locus YBR229C, strain ROT2, hits give low values 1.01 | S. cerevisiae deletion strains, locus YCL029C, strain bik1, hits give low values 1.02 | S. cerevisiae deletion strains, locus YDL035C, strain GPR1, hits give low values 1.02 | S. cerevisiae deletion strains, locus YDL074C, strain BRE1, hits give low values 1.03 | S. cerevisiae deletion strains, locus YDL101C, strain DUN1, hits give low values 1.01 | S. cerevisiae deletion strains, locus YDL134C, strain PPH21, hits give low values 1.01 | S. cerevisiae deletion strains, locus YDL185W, strain tfp1, hits give low values 1.01 | S. cerevisiae deletion strains, locus YDL192W, strain arf1, hits give low values 1.02 | S. cerevisiae deletion strains, locus YDR101C, strain arx1, hits give low values 1.02 | S. cerevisiae deletion strains, locus YDR150W, strain NUM1, hits give low values 1 | S. cerevisiae deletion strains, locus YDR162C, strain NBP2, hits give low values 0.996 | S. cerevisiae deletion strains, locus YDR318W, strain mcm21, hits give low values 1.02 | S. cerevisiae deletion strains, locus YDR388W, hits give low values 1.02 | S. cerevisiae deletion strains, locus YDR502C, strain sam2, hits give low values 1.02 | S. cerevisiae deletion strains, locus YEL061C, strain CIN8, hits give low values 1 | S. cerevisiae deletion strains, locus YER110C, hits give low values 1.01 | S. cerevisiae deletion strains, locus YER155C, strain BEM2, hits give low values 1 | S. cerevisiae deletion strains, locus YER167W, strain BCK2, hits give low values 1 | S. cerevisiae deletion strains, locus YGL078C, strain dbp3, hits give low values 1.01 | S. cerevisiae deletion strains, locus YGL086W, strain mad1, hits give low values 1 | S. cerevisiae deletion strains, locus YGL248W, strain PDE1, hits give low values 1.01 | S. cerevisiae deletion strains, locus YGR078C, strain PAC10, hits give low values 1.02 | S. cerevisiae deletion strains, locus YGR135W, strain pre9, hits give low values 1.02 | S. cerevisiae deletion strains, locus YGR229C, strain SMI1, hits give low values 1.01 | S. cerevisiae deletion strains, locus YGR252W, strain gcn5, hits give low values 1.04 | S. cerevisiae deletion strains, locus YHR030C, strain SLT2, hits give low values 1.01 and 1.04 | S. cerevisiae deletion strains, locus YHR079C, strain IRE1 (second series), hits give low values 1.01 | S. cerevisiae deletion strains, locus YHR079C, strain IRE1, hits give low values 1.03 | S. cerevisiae deletion strains, locus YHR094C, strain hxt1, hits give low values 1.02 | S. cerevisiae deletion strains, locus YHR129C, strain ARP1, hits give low values 1.01 | S. cerevisiae deletion strains, locus YHR200W, strain rpn10, hits give low values 1.01 | S. cerevisiae deletion strains, locus YIL066C, strain RNR3, hits give low values 1.02 | S. cerevisiae deletion strains, locus YIL073C, strain SPO22, hits give low values 1.08 | S. cerevisiae deletion strains, locus YIL125W, strain kgd1, hits give low values 1.01 | S. cerevisiae deletion strains, locus YIR030C, strain dcg1, hits give low values 1.02 | S. cerevisiae deletion strains, locus YJL095W, strain BCK1, hits give low values 1 and 1.05 | S. cerevisiae deletion strains, locus YJL134W, strain LCB3, hits give low values 1 | S. cerevisiae deletion strains, locus YJL168C, strain set2, hits give low values 1.02 | S. cerevisiae deletion strains, locus YJL187C, strain SWE1 (second series), hits give low values 1.01 | S. cerevisiae deletion strains, locus YJR043C, strain POL32, hits give low values 1.01 | S. cerevisiae deletion strains, locus YJR066W, strain TOR1, hits give low values 0.975 | S. cerevisiae deletion strains, locus YJR075W, strain HOC1, hits give low values 1.01 | S. cerevisiae deletion strains, locus YKL009W, strain mrt4, hits give low values 1.03 | S. cerevisiae deletion strains, locus YKL068W, hits give low values 1.01 | S. cerevisiae deletion strains, locus YKL085W, strain MDH1 (second series), hits give low values 0.993 | S. cerevisiae deletion strains, locus YKL085W, strain MDH1, hits give low values 0.993 | S. cerevisiae deletion strains, locus YKL190W, strain CNB1, hits give low values 1.01 | S. cerevisiae deletion strains, locus YKR001C, strain vps1, hits give low values 1.04 | S. cerevisiae deletion strains, locus YLR039C, strain RIC1, hits give low values 1.02 | S. cerevisiae deletion strains, locus YLR058C, strain SHM2, hits give low values 1.02 | S. cerevisiae deletion strains, locus YLR102C, strain apc9, hits give low values 1.01 | S. cerevisiae deletion strains, locus YLR113W, strain HOG1, hits give low values 0.974 | S. cerevisiae deletion strains, locus YLR262C, strain YPT6, hits give low values 1.06 | S. cerevisiae deletion strains, locus YLR268W, strain sec22, hits give low values 1.03 | S. cerevisiae deletion strains, locus YLR330W, strain CHS5, hits give low values 1.01 | S. cerevisiae deletion strains, locus YLR342W, strain FKS1 (second series), hits give low values 1.01 | S. cerevisiae deletion strains, locus YLR371W, strain rom2, hits give low values 1.01 | S. cerevisiae deletion strains, locus YLR418C, strain cdc73, hits give low values 1.04 | S. cerevisiae deletion strains, locus YML016C, strain PPZ1, hits give low values 1.01 | S. cerevisiae deletion strains, locus YML032C, strain rad52, hits give low values 1.02 | S. cerevisiae deletion strains, locus YML124C, strain tub3, hits give low values 1.02 | S. cerevisiae deletion strains, locus YMR078C, strain ctf18, hits give low values 1.03 | S. cerevisiae deletion strains, locus YMR223W, strain ubp8, hits give low values 1.02 | S. cerevisiae deletion strains, locus YMR263W, strain SAP30, hits give low values 1 | S. cerevisiae deletion strains, locus YMR307W, strain GAS1, hits give low values 1.02 | S. cerevisiae deletion strains, locus YNL067W, strain RPL9B, hits give low values 1 | S. cerevisiae deletion strains, locus YNL128W, strain TEP1, hits give low values 1.01 | S. cerevisiae deletion strains, locus YNL153C, strain GIM3, hits give low values 1.01 | S. cerevisiae deletion strains, locus YNL183C, strain NPR1, hits give low values 0.969 | S. cerevisiae deletion strains, locus YNL233W, strain BNI4, hits give low values 1 | S. cerevisiae deletion strains, locus YNL250W, strain rad50, hits give low values 1.01 | S. cerevisiae deletion strains, locus YNL271C, strain bni1, hits give low values 1 | S. cerevisiae deletion strains, locus YNL298W, strain CLA4, hits give low values 1.04 | S. cerevisiae deletion strains, locus YNL307C, strain MCK1, hits give low values 1.03 | S. cerevisiae deletion strains, locus YNL322C, strain KRE1, hits give low values 1.01 | S. cerevisiae deletion strains, locus YNR052C, strain pop2, hits give low values 1.03 | S. cerevisiae deletion strains, locus YOL006C, strain TOP1, hits give low values 1.02 | S. cerevisiae deletion strains, locus YOL012C, strain htz1 1.19 | S. cerevisiae deletion strains, locus YOL147C, strain pex11, hits give low values 1.01 | S. cerevisiae deletion strains, locus YOR061W, strain CKA2, hits give low values 0.997 | S. cerevisiae deletion strains, locus YOR069W, strain VPS5, hits give low values 1 | S. cerevisiae deletion strains, locus YOR136W, strain idh2, hits give low values 1.02 | S. cerevisiae deletion strains, locus YOR144C, strain elg1, hits give low values 1.02 | S. cerevisiae deletion strains, locus YOR184W, strain ser1, hits give low values 1.03 | S. cerevisiae deletion strains, locus YOR231W, strain MKK1, hits give low values 1.04 | S. cerevisiae deletion strains, locus YOR316C, strain cot1, hits give low values 1.01 | S. cerevisiae deletion strains, locus YPL055C, strain LGE1, hits give low values 1.02 | S. cerevisiae deletion strains, locus YPL241C, strain CIN2, hits give low values 1 | S. cerevisiae deletion strains, locus YPL256C, strain CLN2, hits give low values 1.05 | S. cerevisiae deletion strains, locus YPR119W, strain clb2, hits give low values 1.01 | S. cerevisiae deletion strains, locus YPR141C, strain kar3, hits give low values 1.01 | S. cerevisiae deletion strains, locus YPR163C, strain tif3, hits give low values 1.02 | S. cerevisiae deletion strains, locus YPR167C, strain met16, hits give low values 1.01 | S. cerevisiae deletion strains, strain wtn01, hits give low values 1.01 | S. cerevisiae strains, strain wild type, hits give low values 1
